Test results reported in PMC5540273 (PLoS ONE, 2017).

Key:
Conditions in all cases: concentration: 1 μM, replicates: in singlicate; n = 1
[1] = tested on: CDK4-cyclinD3
[2] = tested on: CDK4
[3] = tested on: CDK5
[4] = tested on: CDK7
[5] = tested on: CDK8
[6] = tested on: CDK9
[7] = tested on: CDKL1
[8] = tested on: CDKL2
[9] = tested on: CDKL3
[10] = tested on: CDKL5
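Note: KINOMEscan kinase panel screen.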

Row | Compound | %Inh [1] | %Inh [2] | %Inh [3] | %Inh [4] | %Inh [5] | %Inh [6] | %Inh [7] | %Inh [8] | %Inh [9] | %Inh [10]
1 | CC(=O)Nc1ccc(COc2ccc(Nc3ccnc4cc(-c5ccccn5)ccc34)cc2)cc1.Cl [GW440148] | 0% | 0% | 0% | 0% | 8% | 14% | 7% | 12% | 0% | 0%
2 | O=C(Nc1cccc(-c2nn3ncccc3c2-c2ccnc(Nc3cccc(C(F)(F)F)c3)n2)c1)c1c(F)cccc1F [GSK299495] | 9% | 18% | 0% | 0% | 24% | 0% | 0% | 14% | 0% | 0%
3 | CC(C)(C)n1cnc2c(N)ncnc21 [SKF-97359] | 0% | 0% | 0% | 0% | 66% | 0% | 0% | 28% | 0% | 0%
4 | Fc1ccc(-c2ncn(CCCN3CCOCC3)c2-c2ccccn2)cc1 [SB-211742] | 0% | 0% | 0% | 0% | 29% | 0% | 40% | 49% | 4% | 5%
5 | O=C1Cc2cc(Nc3nc(NCc4cccc(S(=O)(=O)C(F)(F)F)c4)ncc3C(F)(F)F)ccc2N1 | 0% | 27% | 14% | 4% | 3% | 10% | 21% | 4% | 3% | 18%
6 | [2H]C([2H])(c1cccc(C(F)(F)F)c1C)n1ccn2c(=O)nc(N3CCOCC3)cc12 [GSK2336394] | 0% | 14% | 0% | 0% | 2% | 0% | 8% | 22% | 0% | 0%
7 | NCC(NC(=O)c1cc(-c2cn[nH]c2)c(-c2ccnc3[nH]ccc23)s1)c1ccccc1.O=C(O)C(F)(F)F.O=C(O)C(F)(F)F (stereo not shown) [GSK1325775] | 41% | 0% | 0% | 93.7% | 33% | 64% | 34% | 53% | 68% | 48%
8 | CCc1ccnc(/C=C/c2n[nH]c3cc(Sc4ccccc4C(=O)NC)ccc23)c1 | 0% | 0% | 1% | 0% | 0% | 10% | 3% | 0% | 2% | 12%
9 | CC(C)Oc1ccc2c(-c3ccnc(Nc4ccc(N5CCN(C)CC5)cc4)n3)cnn2n1 [GW696155] | 97.8% | 58% | 0% | 99.8% | 8% | 21% | 34% | 99.6% | 92% | 43%
10 | COc1ccc(Nc2nccc(N3CCC(NC(=O)Nc4cccc(C(C)=O)c4)C3)n2)cc1 (stereo not shown) [GSK1379731] | 0% | 8% | 0% | 0% | 61% | 0% | 1% | 43% | 0% | 0%
11 | Cc1ccc(C(=O)NCC(N)=O)cc1-n1c(C)cc(OCc2ccc(F)cc2F)c(Br)c1=O | 0% | 0% | 0% | 0% | 8% | 0% | 44% | 3% | 9% | 0%
12 | CSc1ccc(-c2cc3ncnc(SCC(=O)O)c3s2)cc1 | 0% | 0% | 22% | 25% | 0% | 33% | 4% | 0% | 0% | 0%
13 | COc1cc2c(cc1OCCN1CCN(C)CC1)ncc1c3ccc(C#N)cc3[nH]c21 | 0% | 0% | 9% | 99.7% | 3% | 14% | 32% | 6% | 0% | 0%
14 | COc1ccc(CNC(=O)NC2CCN(c3ccnc(Nc4ccc(OC)cc4)n3)C2)cc1 (stereo not shown) [GSK1379727] | 0% | 48% | 0% | 0% | 42% | 0% | 4% | 21% | 0% | 0%
15 | CN(C1=C(c2ccccc2)C(=O)NC1=O)c1ccccc1 [SB-334860] | 9% | 5% | 6% | 15% | 4% | 9% | 6% | 0% | 0% | 8%
16 | COc1ccc(Nc2ncc(C#N)c(Nc3ccccc3C(N)=O)n2)cc1N1CCN(C)CC1.Cl [GSK1558669] | 90% | 93.9% | 99.7% | 99.8% | 0% | 72% | 89% | 94.7% | 0% | 29%
